# In ChEMBL document CHEMBL1961873, “Compounds: GSK PKIS; Assays: Nanosyn kinase panel” (2012):
# Key:
# [1] = target: RAC-alpha serine/threonine-protein kinase (Homo sapiens) (UniProt P31749); conditions: at 0.1 µM
# [2] = target: RAC-alpha serine/threonine-protein kinase (Homo sapiens) (UniProt P31749); conditions: at 1 µM
# [3] = target: RAC-beta serine/threonine-protein kinase (Homo sapiens) (UniProt P31751); conditions: at 0.1 µM
# [4] = target: RAC-beta serine/threonine-protein kinase (Homo sapiens) (UniProt P31751); conditions: at 1 µM
# [5] = target: RAC-gamma serine/threonine-protein kinase (Homo sapiens) (UniProt Q9Y243); conditions: at 0.1 µM
# [6] = target: RAC-gamma serine/threonine-protein kinase (Homo sapiens) (UniProt Q9Y243); conditions: at 1 µM
# [7] = target: G protein-coupled receptor kinase 6 (Homo sapiens) (UniProt P43250); conditions: at 0.1 µM
# [8] = target: G protein-coupled receptor kinase 6 (Homo sapiens) (UniProt P43250); conditions: at 1 µM
# [9] = target: T1, Rhodopsin kinase GRK7 (Homo sapiens) (UniProt Q8WTQ7); conditions: at 0.1 µM
# T1 sequence (whole entry): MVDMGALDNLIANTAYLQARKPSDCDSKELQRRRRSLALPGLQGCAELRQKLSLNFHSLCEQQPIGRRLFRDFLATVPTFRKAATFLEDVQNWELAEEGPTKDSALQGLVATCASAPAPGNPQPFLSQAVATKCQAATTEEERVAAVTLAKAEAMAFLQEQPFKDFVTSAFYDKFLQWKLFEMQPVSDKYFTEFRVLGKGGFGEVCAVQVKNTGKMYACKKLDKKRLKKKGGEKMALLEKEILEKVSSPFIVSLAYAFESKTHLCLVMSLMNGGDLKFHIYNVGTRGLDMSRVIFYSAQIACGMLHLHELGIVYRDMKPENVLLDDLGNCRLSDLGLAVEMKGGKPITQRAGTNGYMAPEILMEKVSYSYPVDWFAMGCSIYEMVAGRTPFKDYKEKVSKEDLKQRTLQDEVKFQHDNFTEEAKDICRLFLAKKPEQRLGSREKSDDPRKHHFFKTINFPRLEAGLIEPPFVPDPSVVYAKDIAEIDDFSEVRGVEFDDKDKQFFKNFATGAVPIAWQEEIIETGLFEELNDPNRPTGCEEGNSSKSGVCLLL
# [10] = target: T1, Rhodopsin kinase GRK7 (Homo sapiens); conditions: at 1 µM
# [11] = target: Serine/threonine-protein kinase MRCK alpha (Homo sapiens) (UniProt Q5VT25); conditions: at 0.1 µM
# [12] = target: Serine/threonine-protein kinase MRCK alpha (Homo sapiens) (UniProt Q5VT25); conditions: at 1 µM
# [13] = target: Serine/threonine-protein kinase MRCK beta (Homo sapiens) (UniProt Q9Y5S2); conditions: at 0.1 µM
# [14] = target: Serine/threonine-protein kinase MRCK beta (Homo sapiens) (UniProt Q9Y5S2); conditions: at 1 µM
# [15] = target: Ribosomal protein S6 kinase alpha-5 (Homo sapiens) (UniProt O75582); conditions: at 0.1 µM
# [16] = target: Ribosomal protein S6 kinase alpha-5 (Homo sapiens) (UniProt O75582); conditions: at 1 µM
# [17] = target: Ribosomal protein S6 kinase alpha-4 (Homo sapiens) (UniProt O75676); conditions: at 0.1 µM
# [18] = target: Ribosomal protein S6 kinase alpha-4 (Homo sapiens) (UniProt O75676); conditions: at 1 µM
# [19] = target: Ribosomal protein S6 kinase beta-1 (Homo sapiens) (UniProt P23443); conditions: at 0.1 µM
# [20] = target: Ribosomal protein S6 kinase beta-1 (Homo sapiens) (UniProt P23443); conditions: at 1 µM
# RAC-alpha serine/threonine-protein kinase (Homo sapiens), sequence (P31749 whole entry): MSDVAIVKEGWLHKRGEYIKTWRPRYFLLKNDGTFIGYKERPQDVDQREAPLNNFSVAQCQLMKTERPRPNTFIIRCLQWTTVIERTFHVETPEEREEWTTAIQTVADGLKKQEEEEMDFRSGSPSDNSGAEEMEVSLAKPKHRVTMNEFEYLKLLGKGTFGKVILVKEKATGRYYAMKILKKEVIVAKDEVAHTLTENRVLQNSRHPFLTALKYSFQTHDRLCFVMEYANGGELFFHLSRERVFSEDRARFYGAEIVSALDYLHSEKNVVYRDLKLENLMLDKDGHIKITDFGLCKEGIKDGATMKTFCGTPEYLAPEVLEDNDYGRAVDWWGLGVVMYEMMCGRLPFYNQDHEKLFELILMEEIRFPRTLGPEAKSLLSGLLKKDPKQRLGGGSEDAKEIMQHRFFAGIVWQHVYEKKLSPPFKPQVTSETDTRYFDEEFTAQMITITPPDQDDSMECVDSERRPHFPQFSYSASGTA
# Serine/threonine-protein kinase MRCK alpha (Homo sapiens), sequence (Q5VT25 whole entry): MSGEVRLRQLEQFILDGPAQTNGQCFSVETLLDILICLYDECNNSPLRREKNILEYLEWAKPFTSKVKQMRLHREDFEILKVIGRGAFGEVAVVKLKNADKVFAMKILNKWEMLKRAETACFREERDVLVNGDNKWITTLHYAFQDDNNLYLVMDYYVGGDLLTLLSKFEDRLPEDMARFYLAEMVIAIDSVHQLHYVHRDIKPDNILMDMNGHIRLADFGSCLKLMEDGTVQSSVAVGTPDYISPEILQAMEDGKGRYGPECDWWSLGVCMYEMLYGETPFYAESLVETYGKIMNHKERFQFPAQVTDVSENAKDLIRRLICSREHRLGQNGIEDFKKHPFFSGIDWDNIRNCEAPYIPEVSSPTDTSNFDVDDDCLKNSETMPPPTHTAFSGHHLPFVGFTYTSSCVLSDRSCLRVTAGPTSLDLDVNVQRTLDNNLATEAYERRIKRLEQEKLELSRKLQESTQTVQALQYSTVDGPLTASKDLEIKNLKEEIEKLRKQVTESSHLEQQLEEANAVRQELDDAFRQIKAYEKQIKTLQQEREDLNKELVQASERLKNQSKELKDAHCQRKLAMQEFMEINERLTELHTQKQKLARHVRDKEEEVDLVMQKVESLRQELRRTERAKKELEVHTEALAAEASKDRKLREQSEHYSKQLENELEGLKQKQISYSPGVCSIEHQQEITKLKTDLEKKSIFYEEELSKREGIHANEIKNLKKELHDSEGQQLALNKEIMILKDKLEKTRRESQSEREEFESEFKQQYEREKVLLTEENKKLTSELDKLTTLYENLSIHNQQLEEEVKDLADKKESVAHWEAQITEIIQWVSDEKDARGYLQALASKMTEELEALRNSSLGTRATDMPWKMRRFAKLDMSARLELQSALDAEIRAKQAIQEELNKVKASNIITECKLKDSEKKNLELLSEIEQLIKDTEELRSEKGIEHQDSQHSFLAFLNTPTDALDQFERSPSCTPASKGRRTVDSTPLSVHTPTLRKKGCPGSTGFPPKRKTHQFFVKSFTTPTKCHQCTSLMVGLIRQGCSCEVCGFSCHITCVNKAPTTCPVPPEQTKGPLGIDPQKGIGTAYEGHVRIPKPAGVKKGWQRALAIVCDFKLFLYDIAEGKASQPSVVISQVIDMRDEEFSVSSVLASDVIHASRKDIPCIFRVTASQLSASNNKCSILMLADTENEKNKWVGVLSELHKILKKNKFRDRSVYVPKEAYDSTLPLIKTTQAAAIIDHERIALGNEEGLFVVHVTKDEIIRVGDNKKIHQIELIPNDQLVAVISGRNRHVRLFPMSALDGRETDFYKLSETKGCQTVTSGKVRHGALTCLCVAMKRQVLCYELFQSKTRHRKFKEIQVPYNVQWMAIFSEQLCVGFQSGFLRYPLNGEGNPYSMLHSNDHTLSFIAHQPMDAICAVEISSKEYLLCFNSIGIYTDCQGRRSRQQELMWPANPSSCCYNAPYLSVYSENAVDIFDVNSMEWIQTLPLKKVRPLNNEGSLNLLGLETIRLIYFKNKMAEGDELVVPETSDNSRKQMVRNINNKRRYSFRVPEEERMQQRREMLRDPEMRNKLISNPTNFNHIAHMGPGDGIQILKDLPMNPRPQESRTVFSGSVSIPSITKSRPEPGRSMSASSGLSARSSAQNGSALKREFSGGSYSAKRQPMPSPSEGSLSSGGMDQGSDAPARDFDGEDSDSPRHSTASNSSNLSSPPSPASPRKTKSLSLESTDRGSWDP
# RAC-gamma serine/threonine-protein kinase (Homo sapiens), sequence (Q9Y243 whole entry): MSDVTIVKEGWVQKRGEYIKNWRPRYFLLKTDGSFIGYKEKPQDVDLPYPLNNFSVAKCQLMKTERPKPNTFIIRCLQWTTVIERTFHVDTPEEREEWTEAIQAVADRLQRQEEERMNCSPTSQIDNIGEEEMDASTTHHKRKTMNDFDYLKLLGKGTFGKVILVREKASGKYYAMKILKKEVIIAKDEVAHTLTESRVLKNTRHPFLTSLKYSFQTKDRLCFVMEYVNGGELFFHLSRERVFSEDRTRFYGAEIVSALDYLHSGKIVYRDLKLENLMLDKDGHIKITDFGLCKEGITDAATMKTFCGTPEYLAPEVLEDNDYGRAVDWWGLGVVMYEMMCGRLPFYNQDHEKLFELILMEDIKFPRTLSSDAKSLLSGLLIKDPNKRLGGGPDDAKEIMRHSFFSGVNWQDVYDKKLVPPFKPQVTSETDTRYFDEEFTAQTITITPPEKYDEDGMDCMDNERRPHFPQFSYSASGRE
# Ribosomal protein S6 kinase alpha-4 (Homo sapiens), sequence (O75676 whole entry, looked up): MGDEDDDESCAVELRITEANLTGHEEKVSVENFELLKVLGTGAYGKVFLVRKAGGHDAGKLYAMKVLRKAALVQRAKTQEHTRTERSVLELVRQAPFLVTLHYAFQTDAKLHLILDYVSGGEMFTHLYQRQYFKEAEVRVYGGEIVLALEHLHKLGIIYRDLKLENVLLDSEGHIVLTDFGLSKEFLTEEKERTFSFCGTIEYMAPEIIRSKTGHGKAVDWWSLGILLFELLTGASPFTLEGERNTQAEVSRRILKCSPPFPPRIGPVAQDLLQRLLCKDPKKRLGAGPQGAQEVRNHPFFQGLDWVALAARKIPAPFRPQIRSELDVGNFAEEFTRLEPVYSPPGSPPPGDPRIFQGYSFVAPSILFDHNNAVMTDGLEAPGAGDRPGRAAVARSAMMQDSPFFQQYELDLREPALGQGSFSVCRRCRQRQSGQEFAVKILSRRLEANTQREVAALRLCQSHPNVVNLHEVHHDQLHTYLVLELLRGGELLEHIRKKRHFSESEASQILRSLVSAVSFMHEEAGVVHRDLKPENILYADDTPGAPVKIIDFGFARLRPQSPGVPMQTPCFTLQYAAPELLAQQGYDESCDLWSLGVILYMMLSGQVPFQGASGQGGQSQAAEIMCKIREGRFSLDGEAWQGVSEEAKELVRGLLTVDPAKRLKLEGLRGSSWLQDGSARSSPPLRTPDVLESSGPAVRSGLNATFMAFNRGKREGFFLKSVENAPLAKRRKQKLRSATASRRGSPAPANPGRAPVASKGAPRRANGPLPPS
# RAC-beta serine/threonine-protein kinase (Homo sapiens), sequence (P31751 whole entry): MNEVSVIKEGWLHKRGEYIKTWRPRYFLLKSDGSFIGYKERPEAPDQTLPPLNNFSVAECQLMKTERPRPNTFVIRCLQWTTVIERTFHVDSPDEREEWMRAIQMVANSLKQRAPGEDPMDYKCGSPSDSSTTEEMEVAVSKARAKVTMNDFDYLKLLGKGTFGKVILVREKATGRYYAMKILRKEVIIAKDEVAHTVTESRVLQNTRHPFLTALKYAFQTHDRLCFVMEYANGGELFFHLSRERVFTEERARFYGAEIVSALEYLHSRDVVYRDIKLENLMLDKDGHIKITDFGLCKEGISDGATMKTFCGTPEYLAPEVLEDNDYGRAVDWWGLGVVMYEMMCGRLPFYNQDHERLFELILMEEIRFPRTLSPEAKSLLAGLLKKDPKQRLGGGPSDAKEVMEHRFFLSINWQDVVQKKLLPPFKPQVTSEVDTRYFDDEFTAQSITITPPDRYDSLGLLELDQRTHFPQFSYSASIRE
# Ribosomal protein S6 kinase beta-1 (Homo sapiens), sequence (P23443 whole entry, looked up): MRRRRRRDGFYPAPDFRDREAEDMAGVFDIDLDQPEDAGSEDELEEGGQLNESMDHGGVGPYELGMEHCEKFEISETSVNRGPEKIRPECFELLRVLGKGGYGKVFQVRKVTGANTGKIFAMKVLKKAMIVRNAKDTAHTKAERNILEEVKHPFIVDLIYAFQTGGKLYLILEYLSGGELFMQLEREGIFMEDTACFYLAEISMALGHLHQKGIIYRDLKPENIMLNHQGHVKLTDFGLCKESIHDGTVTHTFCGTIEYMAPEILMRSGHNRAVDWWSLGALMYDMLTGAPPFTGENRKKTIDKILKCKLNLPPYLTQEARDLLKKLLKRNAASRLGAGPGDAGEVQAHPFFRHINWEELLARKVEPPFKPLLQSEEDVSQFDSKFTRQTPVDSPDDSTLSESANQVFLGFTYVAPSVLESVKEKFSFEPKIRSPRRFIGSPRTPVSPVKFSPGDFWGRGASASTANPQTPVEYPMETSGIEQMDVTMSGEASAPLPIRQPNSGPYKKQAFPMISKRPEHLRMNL
# G protein-coupled receptor kinase 6 (Homo sapiens), sequence (P43250 whole entry, looked up): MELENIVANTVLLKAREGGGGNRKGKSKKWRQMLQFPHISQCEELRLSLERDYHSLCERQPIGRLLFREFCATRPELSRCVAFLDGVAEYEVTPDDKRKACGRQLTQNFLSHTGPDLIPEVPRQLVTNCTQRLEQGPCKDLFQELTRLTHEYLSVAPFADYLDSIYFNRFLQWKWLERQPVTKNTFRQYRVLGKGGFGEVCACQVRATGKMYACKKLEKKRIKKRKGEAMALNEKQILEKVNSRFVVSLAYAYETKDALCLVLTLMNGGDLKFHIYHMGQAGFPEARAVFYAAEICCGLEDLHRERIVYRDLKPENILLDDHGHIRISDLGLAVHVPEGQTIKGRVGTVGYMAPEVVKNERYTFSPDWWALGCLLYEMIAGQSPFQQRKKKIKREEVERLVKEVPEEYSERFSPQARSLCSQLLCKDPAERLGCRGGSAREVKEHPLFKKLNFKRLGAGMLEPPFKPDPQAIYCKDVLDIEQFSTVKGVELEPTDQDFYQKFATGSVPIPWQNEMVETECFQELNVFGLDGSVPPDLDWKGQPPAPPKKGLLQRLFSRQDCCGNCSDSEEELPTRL
smiles,measurement,setting,value
Fc1ccc(-c2c(-c3ccncc3)nc3n2CCS3)cc1,inhibition,[1],-3.71%
same,inhibition,[2],-2.76%
same,inhibition,[3],-2.67%
same,inhibition,[4],-1.63%
same,inhibition,[5],-3.31%
same,inhibition,[6],-0.46%
same,inhibition,[7],5.32%
same,inhibition,[8],4.18%
same,inhibition,[9],2.86%
same,inhibition,[10],7.9%
same,inhibition,[11],1.61%
same,inhibition,[12],5.14%
same,inhibition,[13],2.15%
same,inhibition,[14],9.93%
same,inhibition,[15],3.9%
same,inhibition,[16],8.14%
same,inhibition,[17],4.42%
same,inhibition,[18],8.86%
same,inhibition,[19],0.97%
same,inhibition,[20],2.52%
O=C(Nc1ccc(Oc2ccc3[nH]c(NC(=O)c4ccccc4)nc3c2)cc1)Nc1cc(C(F)(F)F)ccc1F,inhibition,[1],-0.2%
same,inhibition,[2],1.04%
same,inhibition,[3],1.71%
same,inhibition,[4],1.18%
same,inhibition,[5],1.05%
same,inhibition,[6],1.51%
same,inhibition,[7],2.58%
same,inhibition,[8],4.7%
same,inhibition,[9],0.51%
same,inhibition,[10],-2.78%
same,inhibition,[11],-0.69%
same,inhibition,[12],1%
same,inhibition,[13],-0.31%
same,inhibition,[14],-0.22%
same,inhibition,[15],4.16%
same,inhibition,[16],5.67%
same,inhibition,[17],2.16%
same,inhibition,[18],3.01%
same,inhibition,[19],5.73%
same,inhibition,[20],36.4%
CN(C)c1ccc2c(c1)/C(=C/Nc1ccc(S(N)(=O)=O)cc1)C(=O)N2,inhibition,[1],0.14%
same,inhibition,[2],-0.46%
same,inhibition,[3],0.75%
same,inhibition,[4],1.06%
same,inhibition,[5],2.06%
same,inhibition,[6],1.85%
same,inhibition,[7],3.15%
same,inhibition,[8],5.15%
same,inhibition,[9],0.97%
same,inhibition,[10],8.73%
same,inhibition,[11],0.22%
same,inhibition,[12],4.01%
same,inhibition,[13],1.12%
same,inhibition,[14],2.85%
same,inhibition,[15],3.06%
same,inhibition,[16],4.05%
same,inhibition,[17],1.96%
same,inhibition,[18],3.55%
same,inhibition,[19],0.19%
same,inhibition,[20],3.09%
CN(C)CCCNc1nccc(-c2c(-c3ccc(F)cc3)nn3cc(C(F)(F)F)ccc23)n1,inhibition,[1],-2.46%
same,inhibition,[2],-2.95%
same,inhibition,[3],-2.07%
same,inhibition,[4],-3.03%
same,inhibition,[5],-2.14%
same,inhibition,[6],-2.29%
same,inhibition,[7],0.16%
same,inhibition,[8],-2.93%
same,inhibition,[9],-0.49%
same,inhibition,[10],-5.64%
same,inhibition,[11],0.46%
same,inhibition,[12],1.03%
same,inhibition,[13],0.48%
same,inhibition,[14],1.09%
same,inhibition,[15],1.3%
same,inhibition,[16],2.69%
same,inhibition,[17],1.95%
same,inhibition,[18],4.5%
same,inhibition,[19],2.93%
same,inhibition,[20],3.55%
Fc1ccc(-c2ncn(C3CCNCC3)c2-c2ccnc(Oc3ccc(Oc4ccccc4)cc3)n2)cc1,inhibition,[1],1.23%
same,inhibition,[2],1.87%
same,inhibition,[3],1.23%
same,inhibition,[4],1.51%
same,inhibition,[5],2.28%
same,inhibition,[6],4.62%
same,inhibition,[7],3.64%
same,inhibition,[8],6.73%
same,inhibition,[9],10.9%
same,inhibition,[10],3.4%
same,inhibition,[11],5.81%
same,inhibition,[12],7.37%
same,inhibition,[13],-0.26%
same,inhibition,[14],1.5%
same,inhibition,[15],10.2%
same,inhibition,[16],11.9%
same,inhibition,[17],2.53%
same,inhibition,[18],5.09%
same,inhibition,[19],2.41%
same,inhibition,[20],4.57%
CS(=O)(=O)CCNCc1cc(-c2cc3c(Nc4ccc(OCc5cccc(F)c5)c(Cl)c4)ncnc3s2)cs1,inhibition,[1],0.79%
same,inhibition,[2],0.35%
same,inhibition,[3],0.7%
same,inhibition,[4],1.93%
same,inhibition,[5],1.15%
same,inhibition,[6],3.27%
same,inhibition,[7],6.28%
same,inhibition,[8],6.32%
same,inhibition,[9],8.59%
same,inhibition,[10],4.24%
same,inhibition,[11],2.36%
same,inhibition,[12],5.45%
same,inhibition,[13],-0.63%
same,inhibition,[14],2.8%
same,inhibition,[15],2.17%
same,inhibition,[16],1.79%
same,inhibition,[17],3.41%
same,inhibition,[18],4.94%
same,inhibition,[19],2.17%
same,inhibition,[20],4.75%
Cc1ccc(C(=O)NC(C)C)cc1-c1ccc(C(=O)NCC2CC2)cc1,inhibition,[1],-2.54%
same,inhibition,[2],-2.49%
same,inhibition,[3],-4.74%
same,inhibition,[4],-3%
same,inhibition,[5],-3.94%
same,inhibition,[6],-1.32%
same,inhibition,[7],-3.15%
same,inhibition,[8],-2.12%
same,inhibition,[9],-1.17%
same,inhibition,[10],-7.32%
same,inhibition,[11],0.02%
same,inhibition,[12],-2.08%
same,inhibition,[13],0.15%
same,inhibition,[14],0.39%
same,inhibition,[15],-3.69%
same,inhibition,[16],-3.9%
same,inhibition,[17],-1.65%
same,inhibition,[18],-2.17%
same,inhibition,[19],-2.1%
same,inhibition,[20],-2.29%
C[C@@H](Oc1cc(-n2cnc3ccc(OCC4CCN(C)CC4)cc32)sc1C(N)=O)c1ccccc1Cl,inhibition,[1],0.75%
same,inhibition,[2],0.38%
same,inhibition,[3],1.73%
same,inhibition,[4],2.79%
same,inhibition,[5],0.98%
same,inhibition,[6],3.81%
same,inhibition,[7],4.28%
same,inhibition,[8],9.48%
same,inhibition,[9],10.8%
same,inhibition,[10],9.71%
same,inhibition,[11],3.98%
same,inhibition,[12],9.1%
same,inhibition,[13],1.18%
same,inhibition,[14],1.35%
same,inhibition,[15],4.97%
same,inhibition,[16],7.75%
same,inhibition,[17],3.23%
same,inhibition,[18],7.58%
same,inhibition,[19],2.88%
same,inhibition,[20],6.79%
Fc1ccc(-c2ncn(C3CCNCC3)c2-c2ccnc(Oc3ccc(F)c(F)c3)n2)cc1,inhibition,[1],-3%
same,inhibition,[2],-3.59%
same,inhibition,[3],-3.3%
same,inhibition,[4],-2.56%
same,inhibition,[5],-2.6%
same,inhibition,[6],-1.9%
same,inhibition,[7],-0.72%
same,inhibition,[8],2.05%
same,inhibition,[9],9.11%
same,inhibition,[10],1.73%
same,inhibition,[11],-3.08%
same,inhibition,[12],-2.58%
same,inhibition,[13],-0.68%
same,inhibition,[14],-0.35%
same,inhibition,[15],0.54%
same,inhibition,[16],-0.7%
same,inhibition,[17],3.37%
same,inhibition,[18],4.69%
same,inhibition,[19],0.73%
same,inhibition,[20],0.63%
COc1cc(Nc2ncc3c(C)nc(-c4cccc(Oc5ccccc5)c4)n3n2)cc(OC)c1OC,inhibition,[1],0.97%
same,inhibition,[2],1.22%
same,inhibition,[3],0.47%
same,inhibition,[4],1.85%
same,inhibition,[5],1.02%
same,inhibition,[6],1.43%
same,inhibition,[7],1.19%
same,inhibition,[8],-5.44%
same,inhibition,[9],-0.36%
same,inhibition,[10],-5.43%
same,inhibition,[11],0.02%
same,inhibition,[12],-0.11%
same,inhibition,[13],0.97%
same,inhibition,[14],1.86%
same,inhibition,[15],8.17%
same,inhibition,[16],7.74%
same,inhibition,[17],0.96%
same,inhibition,[18],2.98%
same,inhibition,[19],1.98%
same,inhibition,[20],3.01%
O=C(Nc1n[nH]c2cc(-c3ccccc3)ccc12)C1CC1,inhibition,[1],0.57%
same,inhibition,[2],-0.63%
same,inhibition,[3],1.2%
same,inhibition,[4],1.68%
same,inhibition,[5],0.33%
same,inhibition,[6],2.94%
same,inhibition,[7],2.59%
same,inhibition,[8],3.48%
same,inhibition,[9],3.13%
same,inhibition,[10],3.52%
same,inhibition,[11],0.05%
same,inhibition,[12],-1.04%
same,inhibition,[13],0.91%
same,inhibition,[14],0.02%
same,inhibition,[15],5.17%
same,inhibition,[16],5.56%
same,inhibition,[17],2.14%
same,inhibition,[18],1.76%
same,inhibition,[19],0.9%
same,inhibition,[20],1.27%
COc1ccc2cc(-c3c(-c4ccncc4)nc(-c4ccc([S+](C)[O-])cc4C)n3C)ccc2c1 (stereo not given),inhibition,[1],-0.62%
same,inhibition,[2],-0.09%
same,inhibition,[3],-0.6%
same,inhibition,[4],-0.29%
same,inhibition,[5],0.09%
same,inhibition,[6],1.08%
same,inhibition,[7],2.06%
same,inhibition,[8],-0.69%
same,inhibition,[9],-2.36%
same,inhibition,[10],-0.96%
same,inhibition,[11],-1.8%
same,inhibition,[12],1.91%
same,inhibition,[13],0.22%
same,inhibition,[14],1.15%
same,inhibition,[15],-7.06%
same,inhibition,[16],-6.22%
same,inhibition,[17],-0.04%
same,inhibition,[18],-0.04%
same,inhibition,[19],0.21%
same,inhibition,[20],0.05%
O=C(Nc1n[nH]c2nc(-c3ccc(O)cc3)c(Br)cc12)C1CC1,inhibition,[1],0.84%
same,inhibition,[2],2.07%
same,inhibition,[3],2.21%
same,inhibition,[4],3.12%
same,inhibition,[5],3.32%
same,inhibition,[6],12.5%
same,inhibition,[7],11.6%
same,inhibition,[8],32.6%
same,inhibition,[9],5.77%
same,inhibition,[10],17.4%
same,inhibition,[11],1.56%
same,inhibition,[12],13.5%
same,inhibition,[13],1.77%
same,inhibition,[14],15.5%
same,inhibition,[15],5.22%
same,inhibition,[16],13.6%
same,inhibition,[17],2.78%
same,inhibition,[18],6.3%
same,inhibition,[19],2.07%
same,inhibition,[20],6.85%
